Screening data from PubChem.
Most compounds without a hit are left out; they make up all but 7.7% or so of the library.
Hedgehog inh: Sonic Hedgehog pathway inhibition; AID 2313; Shh-LIGHT2 Gli-luciferase reporter, 30 h; inhibition, % (no concentration beside the values); hit rate 2.1% among 22,000;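 active means mean inhibition across valid replicates above about 65%, limit read from the data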;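 further: pathway switched on by Shh-conditioned medium diluted 1 in 25 in low serum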
PD-1 reverse act: reversal of PD-1 mediated T-cell inhibition. primary human CD4 T cells, PD-L1 beads, CellTiter-Glo 96 h. activation, % (test concentration not listed). 29,000 tested, under 10 active. AID 2316; call rule not given here
NOMO-1 viab: STK33 inhibitor candidate reducing NOMO-1 cell viability; NOMO-1 AML viability, CellTiter-Glo luminescence, 72 h; inhibition, % (no concentration beside the values); hit rate 7.5% among 37,000; in the data active means inhibition above about 80%
Of the large screens only hits and unclear results are named; the others gave an inactive call.

COc1ccccc1C(=O)Oc1c(CN2CCOCC2)cc(Cl)c2cccnc12	NOMO-1 viab 109.0 (no result: Hedgehog inh, PD-1 reverse act)
COC(=O)c1ccccc1NC(=O)CN(C)S(=O)(=O)c1cc(Cl)ccc1Cl	none (no result: Hedgehog inh)
CNC(=O)CN(C#N)c1nc(C)cc(C)n1	none (no result: Hedgehog inh)
CN1C(=O)C(Cc2ccccc2)(c2ccccc2)c2ccccc21 (configuration not stated)	none
C[C@@H]1CN([C@@H](C)CO)C(=O)c2cccc(NC(=O)Nc3ccc(C(F)(F)F)cc3)c2O[C@@H]1CN(C)C(=O)Nc1ccc2c(c1)OCO2	none
Cc1nnc(SCC(=O)n2c3c(c4ccccc42)CCCC3)n1C	none (no result: Hedgehog inh, PD-1 reverse act)
C[C@@H]1CN([C@H](C)CO)C(=O)Cc2cc(NC(=O)CCC(F)(F)F)ccc2O[C@H]1CN(C)Cc1ccccc1	none
C[C@@H]1CN([C@H](C)CO)C(=O)Cc2cc(NC(=O)Nc3ccc4c(c3)OCO4)ccc2O[C@@H]1CN(C)Cc1ccc2c(c1)OCO2	Hedgehog inh 72
CN(C)c1nc(OCC(=O)Nc2ccc(Cl)cc2)nc(N(C)C)n1	none (no result: Hedgehog inh)
COc1ccc(/C=C/C(=O)OC2CCCCC2)cc1	NOMO-1 viab 95
C[C@H](CO)N1C[C@H](C)[C@H](CN(C)Cc2ccc(Cl)c(Cl)c2)Oc2c(NC(=O)c3nc4ccccc4s3)cccc2C1=O	NOMO-1 viab 104.3
O=C(COc1ccc(S(=O)(=O)N2CCOCC2)cc1)Nc1ccc(Cl)c(C(F)(F)F)c1	NOMO-1 viab 128.8 (no result: Hedgehog inh)
CC(C(=O)Nc1cc(Cl)ccc1O)N1C(=O)c2ccccc2C1=O (configuration not stated)	none (no result: Hedgehog inh)
C[C@@H]1CN([C@H](C)CO)C(=O)c2cc(NC(=O)Nc3ccc(C(F)(F)F)cc3)ccc2O[C@@H]1CN(C)CC1CCCCC1	NOMO-1 viab 126.2 (no result: Hedgehog inh)
COC(=O)c1ccc(NC(=O)CCC(=O)c2ccc(Br)cc2)cc1	none (no result: Hedgehog inh, PD-1 reverse act)
COC(=O)CSc1nnc(-c2cccs2)n1-c1ccc(Cl)cc1	NOMO-1 viab 101 (no result: Hedgehog inh)
C[C@H](CO)N1C[C@H](C)[C@H](CN(C)CC2CCCCC2)Oc2ccc(NS(=O)(=O)c3ccc(Cl)cc3)cc2CC1=O	NOMO-1 viab 97
O=C1CCC(=O)N1CN(C(=O)C(F)(F)F)c1ccccc1	none (no result: Hedgehog inh)
COc1ccc(NC(=O)c2oc3ccccc3c2NC(=O)Cc2coc3cc(C)cc(C)c23)cc1	none (no result: Hedgehog inh)
C[C@@H]1CN([C@H](C)CO)C(=O)c2cc(NC(=O)Nc3ccc4c(c3)OCO4)ccc2O[C@@H]1CN(C)Cc1ccc(C(=O)Nc2ccccc2N)cc1	NOMO-1 viab inconclusive (no result: Hedgehog inh)
C[C@@H]1CN([C@@H](C)CO)C(=O)c2cccc(NC(=O)Nc3ccccc3)c2O[C@@H]1CN(C)Cc1ccc(-c2ccccc2)cc1	NOMO-1 viab 101.6
C[C@@H]1CN([C@@H](C)CO)C(=O)c2cccc(NC(=O)Nc3ccccc3)c2O[C@H]1CN(C)Cc1ccc(C(=O)Nc2ccccc2N)cc1	NOMO-1 viab 124.8 (no result: Hedgehog inh)
COc1cc2occ(-c3ccc(O)cc3)c(=O)c2c(OC)c1O	none (no result: PD-1 reverse act)
C[C@@H]1CCCCO[C@H](CN(C)Cc2ccc(C(F)(F)F)cc2)[C@@H](C)CN([C@H](C)CO)C(=O)c2cc(NC(=O)c3ccncc3)ccc2O1	none (no result: Hedgehog inh, PD-1 reverse act)
Cc1c(Cl)cccc1NC(=O)CN(c1ccccc1Br)S(C)(=O)=O	none (no result: Hedgehog inh)
C[C@@H]1CN([C@H](C)CO)C(=O)Cc2cc(NC(=O)CCCCCC(=O)Nc3ccccc3N)ccc2O[C@@H]1CN(C)C(=O)Nc1cccc2ccccc12	none (no result: Hedgehog inh)
C[C@H]1CN([C@@H](C)CO)C(=O)c2cc(N(C)C)ccc2O[C@H]1CN(C)Cc1ccc(C(=O)Nc2ccccc2N)cc1	NOMO-1 viab 110 (no result: Hedgehog inh)
COc1ccc(NC(=O)Nc2ccc3c(c2)C(=O)N([C@@H](C)CO)C[C@@H](C)[C@@H](CN(C)Cc2ccncc2)O3)cc1	none
COc1ccc(NC(=O)Nc2cccc3c2O[C@@H](CN(C)Cc2ccc(Cl)c(Cl)c2)[C@@H](C)CN([C@@H](C)CO)C3=O)cc1	NOMO-1 viab 120.7 (no result: Hedgehog inh)
C[C@@H]1CN([C@H](C)CO)C(=O)Cc2cc(NC(=O)Nc3ccc(C(F)(F)F)cc3)ccc2O[C@@H]1CN(C)Cc1ccc(-c2ccccc2)cc1	NOMO-1 viab 114
CCOc1cc(/C=C2/SC(=N)N(c3nccs3)C2=O)ccc1OCCN1CCOCC1	NOMO-1 viab 112
C[C@@H]1CCCCO[C@@H](CN(C)C(=O)CCC(F)(F)F)[C@@H](C)CN([C@H](C)CO)C(=O)c2cc(NC(=O)CCCN(C)C)ccc2O1	none
Cc1cccc(NC(=O)C(C)NS(=O)(=O)c2ccccc2)c1 (configuration not stated)	none (no result: Hedgehog inh)
CCOc1ccc(S(=O)(=O)Nc2nc3ccccc3nc2Nc2ccccc2)cc1	Hedgehog inh inconclusive
C[C@@H]1CN([C@H](C)CO)C(=O)Cc2cc(NC(=O)Nc3ccc(C(F)(F)F)cc3)ccc2O[C@H]1CN(C)S(=O)(=O)c1cn(C)cn1	Hedgehog inh inconclusive
C[C@@H]1CN([C@H](C)CO)C(=O)c2cccc(NC(=O)C3CCCCC3)c2O[C@@H]1CN(C)Cc1ccc(C(=O)O)cc1	none
Cc1oc2c(c1C(=O)NC1CCCC1)C(=O)c1ccccc1C2=O	NOMO-1 viab 140
C[C@@H]1CN([C@H](C)CO)C(=O)c2cccc(NC(=O)C3CC3)c2O[C@H]1CN(C)Cc1ccc(C(=O)O)cc1	none
COc1ccc(NC(=O)N(C)C[C@H]2Oc3c(NC(=O)Nc4ccc(C(F)(F)F)cc4)cccc3C(=O)N([C@@H](C)CO)C[C@@H]2C)cc1	none (no result: PD-1 reverse act)
COC1CC(=O)C23C(=O)NC(CC(C)C)C2C(C)C(C)=CC3/C=C(\C)CCC(O)C1O (configuration not stated)	NOMO-1 viab 89.0
O=C1CCC(c2ccccc2)C(=O)C1C(=O)c1ccc(Cl)cc1Cl (configuration not stated)	none
C[C@H](CO)N1C[C@H](C)[C@H](CN(C)CC2CC2)Oc2ccc(NS(=O)(=O)c3ccc(Cl)cc3)cc2CC1=O	none
CC(Oc1ccc(Br)cc1)C(=O)NCc1ccco1 (configuration not stated)	none (no result: Hedgehog inh)
O=C(CSc1nnc(-c2ccccc2)c(-c2ccccc2)n1)Nc1cccc(C(F)(F)F)c1	none (no result: Hedgehog inh)
C[C@@H]1CN([C@H](C)CO)C(=O)c2cccc(NC(=O)Nc3ccc(C(F)(F)F)cc3)c2O[C@@H]1CN(C)C(=O)Nc1ccccc1	NOMO-1 viab 104.8
C[C@@H]1CN([C@H](C)CO)C(=O)c2cc(NC(=O)Nc3cccc4ccccc34)ccc2O[C@@H]1CN(C)Cc1ccc(Cl)c(Cl)c1	NOMO-1 viab 101
O=C(Nc1cccc(C(F)(F)F)c1)c1cc([N+](=O)[O-])ccc1NCc1cccnc1	none (no result: Hedgehog inh, PD-1 reverse act)
O=C(COC(=O)c1ccc(Br)cc1)c1ccc(Br)cc1	none (no result: Hedgehog inh)
CC(=O)O[C@@H]1CC2C(C)(C)C(=O)C=C[C@]2(C)C2CC[C@@]3(C)[C@H](c4ccoc4)OC(=O)[C@H]4O[C@]43[C@@]21C (some centres not stated)	none (no result: PD-1 reverse act)
COc1ccc(CCO[C@@H]2O[C@H](CO[C@@H]3OC[C@H](O)[C@H](O)[C@H]3O)[C@@H](OC(=O)/C=C/c3ccc(O)c(OC)c3)[C@H](O[C@@H]3O[C@@H](C)[C@H](O)[C@@H](O)[C@H]3O)[C@H]2O)cc1O	none
CSc1sc(Cl)c2c1/C(=N\O)CC(C)(C)C2	Hedgehog inh inconclusive, NOMO-1 viab 109.5
Cc1cc(C)c2nc(-c3cccnc3)cc(C(=O)Nc3c(C)nn(Cc4ccccc4C)c3C)c2c1	none (no result: Hedgehog inh, PD-1 reverse act)
